Results from PubChem BioAssay AID1347165 (National Center for Advancing Translational Sciences (NCATS), 2019).
The campaign covered roughly 220,000 compounds. About 5,700 (2.6%) were called active. Not shown: some 18% with an inconclusive outcome. Only a selection was taken, and actives are over-represented in it overall. A number with no mark means an inactive call. Calls come from the whole dose curve; as a rule, active = well fitted inhibition curve with a large enough effect; inconclusive = small, poorly fitted or top-dose-only effect; inactive = no such curve, though single readings can be large or run the other way.

Biological target: Lysine-specific demethylase 5B (Homo sapiens) (UniProt Q9UGL1)
Sequence (Q9UGL1 whole entry, looked up): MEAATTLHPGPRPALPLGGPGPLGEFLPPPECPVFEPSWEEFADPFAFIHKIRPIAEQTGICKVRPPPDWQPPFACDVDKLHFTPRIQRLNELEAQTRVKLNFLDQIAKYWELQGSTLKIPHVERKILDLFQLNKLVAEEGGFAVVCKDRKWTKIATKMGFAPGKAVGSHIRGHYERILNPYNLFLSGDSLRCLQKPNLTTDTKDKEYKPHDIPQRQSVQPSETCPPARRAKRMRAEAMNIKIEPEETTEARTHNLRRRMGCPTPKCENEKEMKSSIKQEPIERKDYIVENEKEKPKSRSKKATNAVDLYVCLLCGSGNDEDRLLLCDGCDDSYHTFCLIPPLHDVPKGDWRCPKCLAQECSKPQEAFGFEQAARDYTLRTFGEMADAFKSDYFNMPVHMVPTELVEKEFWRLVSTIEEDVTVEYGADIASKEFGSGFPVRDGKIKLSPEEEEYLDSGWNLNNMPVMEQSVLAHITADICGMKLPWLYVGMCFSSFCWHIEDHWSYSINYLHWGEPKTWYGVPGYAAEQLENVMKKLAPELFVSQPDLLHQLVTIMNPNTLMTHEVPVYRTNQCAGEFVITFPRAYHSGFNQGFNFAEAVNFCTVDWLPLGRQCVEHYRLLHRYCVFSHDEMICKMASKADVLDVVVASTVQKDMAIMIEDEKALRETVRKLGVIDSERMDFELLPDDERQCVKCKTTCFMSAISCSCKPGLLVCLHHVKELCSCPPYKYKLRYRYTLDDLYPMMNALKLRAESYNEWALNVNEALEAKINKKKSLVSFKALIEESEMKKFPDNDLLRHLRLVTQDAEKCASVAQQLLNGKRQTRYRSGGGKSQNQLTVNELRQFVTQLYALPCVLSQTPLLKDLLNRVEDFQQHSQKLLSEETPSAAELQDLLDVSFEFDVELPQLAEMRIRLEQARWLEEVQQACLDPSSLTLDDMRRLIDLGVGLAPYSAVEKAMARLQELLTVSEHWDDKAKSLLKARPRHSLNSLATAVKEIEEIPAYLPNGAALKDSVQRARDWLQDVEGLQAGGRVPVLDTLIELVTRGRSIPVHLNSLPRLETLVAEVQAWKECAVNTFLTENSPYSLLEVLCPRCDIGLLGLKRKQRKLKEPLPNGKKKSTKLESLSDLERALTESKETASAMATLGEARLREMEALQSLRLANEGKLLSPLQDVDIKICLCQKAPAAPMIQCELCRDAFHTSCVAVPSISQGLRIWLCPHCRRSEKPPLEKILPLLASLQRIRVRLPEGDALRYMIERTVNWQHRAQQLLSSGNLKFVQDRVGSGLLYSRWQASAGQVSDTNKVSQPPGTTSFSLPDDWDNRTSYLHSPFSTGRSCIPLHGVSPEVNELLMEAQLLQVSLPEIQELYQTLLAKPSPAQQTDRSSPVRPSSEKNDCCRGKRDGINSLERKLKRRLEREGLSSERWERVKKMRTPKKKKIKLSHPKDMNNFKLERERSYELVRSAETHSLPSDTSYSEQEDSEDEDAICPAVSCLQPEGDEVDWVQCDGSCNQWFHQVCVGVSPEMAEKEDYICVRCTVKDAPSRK
Experiment: Primary screen for KDM5B Histone Demethylases FDH-coupled qHTS; note: nearly all actives have a fitted effect of over 70% in size; for activity change, negative = inhibition: 0% is about no effect
Details: FDH-coupled NADH fluorescence (FDH is formaldehyde dehydrogenase); series mostly up to 57.7 µM; activity change, negative = inhibition: at the top concentration
How it was run: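 KDM5BΔAP (200 nM final) in 50 mM HEPES pH 7.5, 0.01% Tween-20 was preincubated 10 min at RT with compound over a concentration range. Substrate mix (H3K4me3 12.5 µM, α-KG 25 µM, Fe²⁺, ascorbate, NAD⁺, FDH) was added, and NADH fluorescence change over 30 min gave dose-response curves.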
Potency is the fitted concentration of half-maximal effect.

Compound | activity change, negative = inhibition | Potency
Cc1nc(CNC(=O)[C@H]2CCC[C@@H](O)C2)nc2c1CCCC2 | -18.8% | –
CN1CCN(Cc2ccc(Nc3ncc(-c4cccnc4)c4c3OCC4)cc2)CC1 | -29.8% [at 86.2 µM] | –
CC(c1nc(-c2cccs2)no1)N(C)Cc1ccc(F)cc1F (stereo not drawn) | 12.1% | –
O=c1oc2ccccc2cc1-c1nc(-c2ccc(F)cc2)no1 | 6.44% | –
Cc1ccc(C)n1-c1nnc(N2CCC(C(=O)NCc3ccccc3Cl)CC2)s1 | -21.5% | –
CCOC(=O)c1ccc(NC(=O)Cn2c(=O)cc(C)c3c(C)nn(-c4cccc(F)c4)c32)cc1 | 2.81% | –
CC(C)Oc1ccc(/C(O)=C2\C(=O)C(=O)N(c3nccs3)C2c2cccc(Br)c2)cc1 (stereo not drawn) | -24% | –
CCCn1nc(C(=O)NCc2ccc(OC)cc2)c2ccccc2c1=O | 7.93% | –
CCCOc1ccccc1C(=O)N1CCC2(CC1)[C@H](O)C[C@@H]2OCCN | -7.52% | –
Fc1ccc(NC(=S)NCC(c2ccccc2)c2ccccc2)cc1 | -19.1% | –
CCc1ccc(OCC(=O)Nc2ccc(S(=O)(=O)NC(C)(C)C)cc2)cc1 | -20.3% | –
CC1(c2cccnc2)N(CCOc2ccccc2)C(=O)OC12CCN(C(=O)c1cccc(Cl)c1)CC2 (stereo not drawn) | -16.2% | –
CCOC(=O)C(=O)Nc1ccc(C(=O)OC)cc1 | 23.4% | –
COC(=O)[C@@H]1C[C@@H](NC(=O)c2ccc(-c3nnn(C)n3)cc2)CN1C | -8.97% | –
COC(=O)c1cccc(NC(=O)N2CCC3(CCC(=O)N(Cc4ccccc4)CC3)CC2)c1 | -8.76% | –
CCN(CCCNC(=O)c1nn(-c2ccc(OC)cc2)c(=O)c2ccccc12)Cc1ccccc1 | -6.9% | –
COCCOCC(=O)N1CCC2(CC1)c1[nH]c3ccc(OC)cc3c1CCN2C | – | 28.2 µM (active)
COCC1CCN(C(=O)c2ccc3oc(Cc4ccccc4)nc3c2)C1 (stereo not drawn) | 30.4% | –
CCc1ccc(NC(=O)Cn2ccn3nc4c(c3c2=O)CCCC4)cc1 | – | 20 µM (active)
C=CCOC(=O)Nc1nc2c(s1)C[C@@H]1[C@](C)(CO)[C@H](O)CC[C@@]1(C)[C@@H]2CC(=O)N(CC)CC | 1.16% | –
CCCn1c(=O)n(CC(=O)Nc2ccc(C)c(F)c2)c(=O)c2c1nc(C)n2CCOC | -4.01% | –
CN(C)C[C@@H]1CN(c2ccncn2)C[C@H]1NC(=O)c1cc(C2CC2)[nH]n1 | -3.97% | –
CCn1ccc2cc(S(=O)(=O)N3CCC(C(=O)N4CCN(C)CC4)CC3)ccc21 | 6.11% | –
COc1ccc(-c2c(C)oc3cc(OC(=O)c4ccc5c(c4)OCO5)ccc3c2=O)cc1 | -15.3% | –
Cc1nn2c(c1-c1ccccc1C(C)C)N(C(=O)c1cnccn1)CCC2 | 4.8% [at 86.2 µM] | –

Compound | activity change, negative = inhibition | Potency
CN(C)C(=O)c1n[nH]c2c1CN(C(=O)c1cccc(C(F)(F)F)c1)CC2 | 0.85% | –
CN(CC(=O)NCc1ccc(F)cc1)C(=O)c1ccc2c(c1)nnn2C | -1.64% | –
NC(=O)c1cccc(-c2ncc3c(n2)OCCN(CC2CC2)C3=O)c1 | -6.2% [at 86.2 µM] | –
O=C(NCCN1CCCCC1)C(=O)Nc1cccc2[nH]ccc12 | -14.9% | –
COC[C@]1(O)CCN(C(=O)c2ccccc2C(F)(F)F)CC1(C)C | 13.1% | –
C=C(Br)CN1CCCC1 | -17.3% | –
O=c1cc(-c2ccccn2)oc2c(-c3ccccc3F)nccc12 | – | 17.8 µM (active)
Cc1ccc(CN2CCC(Oc3cnc4c(ccn4CCN[S+](C)(=O)[O-])c3)CC2)c(F)c1 | – | 31.6 µM (active)
COc1ccccc1C(=O)N1CCC2(CCC(=O)N(Cc3ccccc3)CC2)CC1 | 24.3% | –
CCc1noc(-c2cn(C3CCN(C(=O)c4cccc(OC)c4)C3)nn2)n1 (stereo not drawn) | -12.9% | –
COCCOc1ncccc1-c1noc([C@@H]2CCCN2CC(C)(C)C)n1 | -25.1% [at 86.2 µM] | –
CN(C)CCN(C)c1ccc(-c2nc(-c3ccccc3F)no2)cn1 | – | 28.2 µM (active)
COP(=O)(OC)c1nc(-c2cccs2)oc1NCc1ccc(C)cc1 | -3030% | –
O=C(c1ccc(Cl)cc1)N(Cc1ccco1)c1ccc(O)cc1 | -4.06% | –
COc1cc(/C=C(\C#N)C(=O)C(C)(C)C)ccc1OCc1c(Cl)cccc1Cl | -26.9% | –
COc1ccc(CNC(=O)N[C@@H]2CN(c3ccncn3)C[C@H]2CN(C)C)cc1 | -21% | –
Cc1n[nH]c(C)c1CCC(=O)N[C@@H]1CN(S(C)(=O)=O)C[C@H]1CN(C)C | -5.53% | –
COCCN(C)C[C@H]1C[C@H](CO)CN(C(=O)c2ccc(C(C)C)[nH]c2=O)C1 | -34.1% | –
CCOC(=O)C1CCN(C(=O)c2ccc(-c3ccc(N4CCCCCC4)nc3)cc2)CC1 | – | 15.8 µM (active)
Cn1c(COc2ccccc2Cl)nnc1SCCn1cccn1 | 21% | –
COc1ccc(-c2cc3c(=O)n(CCNC(=O)c4ccc(OC)cc4OC)ccn3n2)cc1 | – | 35.5 µM (active)
O=C(NCc1nnc2cc(-c3nc(C4CC4)no3)ccn12)c1ccc(F)cc1Cl | – | 28.2 µM (active)
CSc1ccccc1NC(=O)c1ccc(C)c(C)c1 | 16% | –
O=C(CN1CCN(c2ccccc2)CC1)Nc1ccc(F)cc1 | 9.95% | –
COc1cc(NC(=O)c2cc3c(N4CCSCC4)nc(C)cn3n2)cc(OC)c1 | – | 31.6 µM (active)

Compound | activity change, negative = inhibition | Potency
Cc1cn2nc(C(=O)Nc3cccc(F)c3)cc2c(N(C)Cc2ccccc2)n1 | -6350% | –
CC(C)N1C(=O)C2(CCCC2)C1C(=O)Nc1ccc2c(c1)N(C)CCC2 (stereo not drawn) | – | 31.6 µM (active)
CC(=O)c1ccc(NC(=O)COc2ccccc2-c2nc(-c3ccccc3)no2)cc1 | -17.9% | –
O=C(NC1CCN(Cc2ccc(F)c(F)c2)CC1)c1ccc2nccn2c1 | – | 28.2 µM (active)
COC(=O)c1ccc(C(=O)OCc2nc(N)c3ccccc3n2)cc1 | 8.43% | –
O=C(N/N=C/c1ccccc1Cl)c1ccc(Cl)s1 | -3.13% | –
CN(C)C(=O)c1cccnc1OC1CCN(C(=O)Cc2ccc(Cl)cc2)C1 (stereo not drawn) | -17.9% | –
CCC1CCc2c(sc(NC(=O)C(CC)CC)c2C#N)C1 (stereo not drawn) | -14.6% | –
Cc1ccc(-c2nc(N3CCOCC3)cc3c2CN(Cc2cnn(C)c2)C3=O)cn1 | – | 35.5 µM (active)
Cc1ccc(-c2nc(C(=O)N(C)Cc3ccccc3)no2)cc1 | -21.9% | –
COc1ccc(CC(=O)NC2CCN(c3cc(-c4ccccc4)[nH]n3)CC2)cc1 | 0.366% | –
N#CC1CCN(C(=O)c2nc(-c3ccc(Cl)cc3)c3ccccn23)CC1 | – | 25.1 µM (active)
OCC#Cc1csc(CN2CCCC3(CCNCC3)CC2)c1 | 10.2% | –
COc1ccc(N2CCN(c3nc(C(=O)NC4CCCCCC4)cs3)CC2)cc1 | -9.1% | –
Cc1ccc(C(=O)NCC(c2cccs2)N(C)C)cc1S(=O)(=O)N1CCOCC1 (stereo not drawn) | -3.06% | –
O=C(OC1CCOC1=O)c1ccccc1SC1CCOC1=O (stereo not drawn) | -15.3% | –
O=C1CC(c2noc(-c3ccc(F)c(Cl)c3)n2)CN1c1ccc(F)cc1 (stereo not drawn) | -32.5% | –
COc1nc2nc(CCc3ccccc3)n(C)c2cc1-c1cncnc1 | -15.5% [at 86.2 µM] | –
Cc1ccc(CCC(=O)NCc2cccnc2)cc1 | 15.1% | –
COc1ccccc1CN1CCC(N2CCN(c3ccccc3OC)CC2)CC1 | -8.14% | –
CCOC(=O)C1CCN(C(=O)c2cccc(S(=O)(=O)N(CC)c3ccccc3)c2)CC1 | -3.52% | –
N#Cc1ccc(OCC(O)CNCCC2=CCCCC2)cc1 (stereo not drawn) | 23.8% | –
COc1ccc(OCC2(C)COc3ccc(C(=O)Nc4cccnc4)cc3N2)cc1 (stereo not drawn) | – | 31.6 µM (active)
COc1ccccc1CC(=O)N1CCc2c(nc3cc(-c4ccccc4Cl)[nH]n3c2=O)C1 | -22.7% | –
Cc1ccccc1C(=O)NCc1nnc2ccc(-c3ccccc3)nn12 | – | 31.6 µM (active)

Compound | activity change, negative = inhibition | Potency
Cc1nc(C(=O)N2CC[C@H](N3CCN(C)CC3)[C@H](CCCO)C2)cs1 | -27.3% | –
CCOC(=O)c1c(C)[nH]c(C)c1S(=O)(=O)N(C)CC(=O)Nc1cc(C)cc(C)c1 | 12.9% | –
CN(C)C[C@@H]1CN(Cc2ccccn2)C[C@H]1NC(=O)c1ccc2cc[nH]c2c1 | – | 28.2 µM (active)
COCc1nc(CCNC(=O)CCc2ccccc2)no1 | 0.693% | –
Cc1cccc(N2C(=O)c3ccc(C(=O)Nc4cccc(C(=O)O)c4)cc3C2=O)c1 | 24.9% | –
COc1ccc(CN2CCc3nc(C(=O)N4CCOCC4)oc3CC2)cc1OC | 4.99% [at 86.2 µM] | –
CN(Cc1ccc(F)cc1)C(=O)Cn1nc(C(=O)O)c2ccccc2c1=O | 3.35% | –
Cc1noc(C)c1CCCNC(=O)c1ccc(N(C)C2CCOC2)nc1 (stereo not drawn) | 1.14% | –
Cc1cc(C)c(OCC(=O)Nc2ccc(NC(=O)c3ccco3)cc2)c(Br)c1 | -5.67% | –
O=C(CCn1cccn1)N[C@@H]1CN(Cc2ccccc2)C[C@H]1CO | 14.5% | –
CC(C)CC(=O)N1CCN(c2nnc3ccccn23)CC1 | – | 28.2 µM (active)
O=S(=O)(c1ccc(Cl)cc1)c1nc(-c2ccco2)oc1N1CCCCC1 | -11.1% | –
O=C(O)CC1(CC(=O)NC2CCN(Cc3ccccc3)CC2)CCCC1 | 25.1% | –
Cc1nc2ncccn2c1C(=O)N[C@@H]1CCOC[C@H]1Oc1ccccn1 | – | 31.6 µM (active)
CCc1cccc2c(C(=O)C(Nc3cccc(CO)c3)c3ccccc3)c[nH]c12 (stereo not drawn) | -20.6% | –
C[C@]1(CO)[C@H]2Cc3sc(NC(=O)C4CCCCC4)nc3[C@@H](CC(=O)NCc3cccs3)[C@]2(C)CC[C@H]1O | -19.3% | –
O=C(CNc1nc(Cl)nc2nc[nH]c12)NC1CC1 | -1.28% | –
Cn1cc(-c2ccccc2)cc1C(=O)NCc1ccc(N2CCOCC2)cc1 | -31.6% | –
CC(=O)NC1(C)CN(Cc2ccc(-c3ccc4c(ccn4C)c3)s2)C1 | – | 35.5 µM (active)
CCOc1ccc(C2C(C#N)=C(N)N(N(C)C)C3=C2C(=O)CCC3)cc1 (stereo not drawn) | 8.03% | –
Oc1ccccc1CN1C[C@H](O)C[C@H]1c1nc(Cc2ccc(F)cc2Cl)no1 | 7.24% [at 86.2 µM] | –
CC(C)CC(=O)N1CCCN(c2nnc3ccccn23)CC1 | – | 25.1 µM (active)
CC(C)(C)C(=O)COC(=O)c1cc(-c2ccccc2)c(N2CCOCC2)s1 | -15.4% | –
